Measured values from PubChem BioAssay (NCATS).
Records with an inconclusive call do not appear. Values without a mark were called inactive. The source made the active and inactive calls. Calls come from the whole dose curve.

Assay: Cell Viability - HepG2 (AID 433);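 note: potency for ATP loss meaning cytotoxicity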
Conditions: qHTS
Excerpt: NIH Chemical Genomics Center [NCGC]
NIH Molecular Libraries Screening Centers Network [MLSCN]
National Institutes of Environmental Health Sciences [NIEHS]
National Toxicology Program [NTP]
We have developed a 1536-well cell-based assay for quantitative high throughput screening (qHTS) against a number of cell lines to determine in vitro cytotoxicity of small molecules. This particular assay uses the HepG2 cell line which is derived from hepatocellular carcinoma.
NCGC Assay Protocol Summary:
The CellTiter-Glo luminescent cell viability assay (Promega) is a homogeneous method to measure the number of viable cells in culture. The end point readout of this assay is based on quantitation of intracellular ATP, an indicator of metabolic activity, using the luciferase reaction. Luciferase catalyzes the oxidation of beetle Luciferin to oxyluciferin and light in the presence of ATP. The luminescent signal is proportional to amount of ATP present.
Using the CellTiter-Glo luminescent cell viability assay, the amount of cellular ATP was measured in the HepG2 cell line with complete culture medium following compound treatment for 40 hours. The assay was performed in opaque white Kalypsys 1536-well plates. In the screen, tamoxifen and doxorubicin were used as positive controls. Library compounds were measured for their ability to cause acute toxicity in the cell line, as reflected by a decrease in intracellular ATP levels, in a concentration-dependent manner. Data were normalized to the controls for basal activity (DMSO only) and 100% inhibition (100 uM tamoxifen). AC50 values were determined from concentration-response data modeled with the standard Hill equation.
qHTS protocol fo CellTiter Glo HepG2 cellular assay
[Step] [Parameter] [Value] [Description]
1. Reagent; 5 uL; 1500 HepG2 cells/well
2. Time; 5 hr; 37 °C incubation
4. Controls; 23 nL; Tamoxifen 0.34 uM to 100 uM & Doxorubicin 0.02 nM to 100 uM
5. Time; 40 hr; 37 °C incubation
6. Reagent; 5 uL; CellTiter Glo reagent
7. Time; 20 min; Room Temperature
8. Detection; Luminescence; Viewlux plate reader
Keywords: cell viability, cytotoxicity, HepG2 cell line, luminescence, NTPHTS, NTPHTS_NCGC, NIEHS, EPA, DSSTox, MLSMR, MLSCN, NIH Roadmap, qHTS, NCGC
Potency is the fitted concentration of half-maximal effect.

Row | Structure (SMILES) | Potency
1 | [O-][N+](=Nc1ccccc1)c1ccccc1 | > 92 µM
2 | OCl | > 92 µM
3 | c1ccc2ccccc2c1 | > 92 µM
4 | OB(O)O | > 92 µM
5 | C/C=C/C=C/C(=O)O | > 92 µM
6 | OCC(O)CO | > 92 µM
7 | CCOC(C)OCC | > 92 µM
8 | Cc1ccc(S(=O)(=O)O)cc1C | > 92 µM
9 | NCCN | > 92 µM
10 | Oc1cccc(O)c1O | > 92 µM
11 | O.O.O.O.O.O.O.O=S(=O)([O-])[O-].[Co+2] | > 92 µM
12 | Nc1ncnc2c1ncn2[C@H]1CC[C@@H](CO)O1 | > 92 µM
13 | CC1=CC(=O)NS(=O)(=O)O1 | > 92 µM
14 | ClC(Cl)Cl | > 92 µM
15 | OC[C@H]1O[C@@H]2O[C@H]3[C@H](O)[C@@H](O)[C@@H](O[C@H]4[C@H](O)[C@@H](O)[C@@H](O[C@H]5[C@H](O)[C@@H](O)[C@@H](O[C@H]6[C@H](O)[C@@H](O)[C@@H](O[C@H]7[C@H](O)[C@@H](O)[C@@H](O[C@H]1[C@H](O)[C@H]2O)O[C@@H]7CO)O[C@@H]6CO)O[C@@H]5CO)O[C@@H]4CO)O[C@@H]3CO | > 92 µM
16 | C[C@H](CCC(=O)O)[C@H]1CC[C@H]2[C@@H]3[C@H](O)C[C@@H]4C[C@H](O)CC[C@]4(C)[C@H]3C[C@H](O)[C@]12C | > 92 µM
17 | CC/C=C\C/C=C\C/C=C\CCCCCCCC(=O)O | > 92 µM
18 | CO | > 92 µM

Row | Structure (SMILES) | Potency
19 | CC[C@H]1OC(=O)[C@H](C)[C@@H](O[C@H]2C[C@@](C)(OC)[C@@H](O)[C@H](C)O2)[C@H](C)[C@@H](O[C@@H]2O[C@H](C)C[C@H](N(C)C)[C@H]2O)[C@](C)(O)C[C@@H](C)CN(C)[C@H](C)[C@@H](O)[C@]1(C)O | > 92 µM
20 | C=C1C(CCl)(CCl)C2(Cl)C(Cl)C(Cl)C1(Cl)C2(Cl)Cl (stereo not given) | > 92 µM
21 | C[C@H](CCC(=O)O)[C@H]1CC[C@H]2[C@@H]3CC[C@@H]4C[C@H](O)CC[C@]4(C)[C@H]3C[C@H](O)[C@]12C | > 92 µM
22 | C[C@H]1O[C@@H](O[C@H]2[C@@H](O)C[C@H](O[C@H]3[C@@H](O)C[C@H](O[C@H]4CC[C@@]5(C)[C@H](CC[C@@H]6[C@@H]5C[C@@H](O)[C@]5(C)[C@@H](C7=CC(=O)OC7)CC[C@]65O)C4)O[C@@H]3C)O[C@@H]2C)C[C@H](O)[C@@H]1O | 0.0159 µM (active)
23 | COC(=O)c1ccccc1O | > 92 µM
24 | CC1=CCC2CC1C2(C)C (stereo not given) | > 92 µM
25 | Oc1ccc(/C=C/c2cc(O)cc(O)c2)cc1 | > 92 µM
26 | CO/N=C(/C(=O)N[C@@H]1C(=O)N2C(C(=O)O)=C(COC(N)=O)CS[C@H]12)c1ccco1 | > 92 µM
27 | CC(C)O | > 92 µM
28 | Nc1nccs1 | > 92 µM
29 | OCc1ccccc1 | > 92 µM
30 | Nc1ccc(N=Nc2ccccc2)c(N)n1 | > 92 µM
31 | O=P(O)(O)O | > 92 µM
32 | CCCCC | > 92 µM
33 | CCCCO | > 92 µM
34 | NC(N)=O | > 92 µM
35 | Cc1ncc[nH]1 | > 92 µM
